DAX1 inh-1 = inhibits human nuclear receptor DAX1; actives 0.99% (n = 340,000); AID 504766; inhibition, % at 6.75 µM; P51843; HEK293 Gal4-DAX1 luciferase reporter, luminescence;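 active = inhibition above the mean over all tested compounds plus 3 SD, cut at about 4.2% in these data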;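 also: 0% = DAX1-transfected cells with DMSO and 100% = empty-vector control cells with DMSO; inhibition shows as a rise in luminescence from relieved DAX1 repression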
Target sequence (P51843 207-470 limits assumed): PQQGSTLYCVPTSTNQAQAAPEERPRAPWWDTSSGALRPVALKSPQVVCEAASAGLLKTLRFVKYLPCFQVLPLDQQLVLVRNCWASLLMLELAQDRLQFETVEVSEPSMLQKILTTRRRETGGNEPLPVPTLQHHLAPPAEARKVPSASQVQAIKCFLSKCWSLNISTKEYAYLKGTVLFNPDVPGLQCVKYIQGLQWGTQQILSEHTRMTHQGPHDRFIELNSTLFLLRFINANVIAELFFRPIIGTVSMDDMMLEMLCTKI
SMARCA2 act = activators of SMARCA2 function; activation, % at 9.1 µM; actives 1% (n = 370,000); MG213 cells, MMTV-luciferase reporter, dexamethasone, overnight; AID 652017; in the data active = activation above about 7.8%;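 also: 0% = vehicle wells and 100% = reference activator wells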
hgDAF12 agonist = hgDAF-12 agonism, primary luciferase screen; HEK293 GAL4-hgDAF12 UAS-luciferase reporter, agonist luminescence; normalized to butyrate control; activation, % at 6.8 µM; actives 1.8% (n = 370,000);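 active = activation above a cutoff set at the mean of all screened compounds plus 3 SD, cut at about 10% in these data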;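 also: 0% = DMSO wells and 100% = sodium butyrate wells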
ssDAF-12 act = S. stercoralis DAF-12 activation, primary screen; actives 1% (n = 370,000); HEK293 ssDAF-12/GRIP1 lit1-tk-luc reporter, luminescence; % of 3 µM dafachronic acid response; activation, % at 6.8 µM; AID 652126;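 active = activation above the mean over all tested compounds plus 3 SD, cut at about 0.9% in these data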;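 also: 0% = DMSO-only wells and 100% = 3 µM delta7-dafachronic acid wells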
hcDAF12 agonist = H. contortus DAF-12 activation, primary screen; HEK293 hcDAF-12 lit1-tk-luc reporter, luminescence; 0% DMSO, 100% Δ7-dafachronic acid; activation, % at 6.8 µM; actives 1.4% (n = 370,000);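 active = activation above the mean of all tested compounds plus 3 SD, cut at about 5.5% in these data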;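 also: 100% = response to 3 µM Δ7-dafachronic acid high control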
DAX1 inh-2 = DAX1 (NR0B1) inhibition, primary screen. inhibition, % at 6.8 µM. actives 1.1% (n = 370,000). HEK293T StAR-luciferase reporter, SF-1/DAX-1 repression relief;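 active = inhibition above the mean over all tested compounds plus 3 SD, cut at about 3.6% in these data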;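 also: 0% = DAX-1 cells with DMSO and 100% = cells lacking DAX-1 with DMSO; higher inhibition means more luminescence from relief of DAX-1 repression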
DAX1 conf = confirmation of human DAX1 (NR0B1) inhibitors | HEK293T StAR-promoter luciferase reporter, SF-1/DAX-1 repression | shares compounds with DAX1 inh-2 | actives 87% (n = 2,400) | inhibition, % at 6.8 µM;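 active = inhibition above the average of every tested compound plus 3 SD, cut at about 3.8% in these data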;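 also: 0% = DAX-1 cells with DMSO and 100% = no DAX-1 control cells with DMSO; active compounds raise luminescence by relieving repression of the StAR reporter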
SF1 mutant ctr = nonselective inhibitor or artifact in SF-1 mutant DAX1 counter-screen | inhibition, % at 6.8 µM | actives 78% (n = 2,400) | HEK293 StAR-luciferase, SF-1 AF2 mutant, luminescence | shares compounds with DAX1 inh-2;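 active = inhibition above the mean of all tested compounds plus 3 SD, cut at about 3% in these data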;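 also: 0% = DAX-1 transfected cells with DMSO and 100% = cells without DAX-1 with DMSO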
LXR ag = LXR-beta agonism as hcDAF-12 counter-screen; shares compounds with hcDAF12 agonist; HEK293 Gal4-LXR tk-luc reporter, luminescence, 24 h; normalized: DMSO 0%, positive control 100%; activation, % at 6.8 µM; 3,400 tested, under 10 active;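 active = mean percent activation of the reporter above a cutoff set as the average over tested compounds plus their standard deviation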
hcDAF12 ag = confirmation of H. contortus DAF-12 agonists; shares compounds with hcDAF12 agonist; activation, % at 6.8 µM; actives 61% (n = 3,400); HEK293 hcDAF-12 lit1-tk-luc reporter, luminescence; % of Δ7-dafachronic acid response;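 active = mean activation across triplicate tests above the threshold derived from the earlier primary screen, cut at about 5.5% in these data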;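 also: 0% = DMSO only wells and 100% = 3 µM Δ7-dafachronic acid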
hgDAF12 ag = confirmation of H. glycines DAF-12 agonists; shares compounds with hgDAF12 agonist; HEK293 GAL4-hgDAF12 luciferase reporter, agonist mode; percent of butyrate response; activation, % at 6.8 µM; actives 80% (n = 3,300); AID 743050;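 active = mean activation over triplicate wells above the hit cutoff derived from the earlier primary screen, cut at about 11% in these data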;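 also: 0% = DMSO low control and 100% = 2 mM sodium butyrate high control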
LXRb DAF12 ctr = counter-screen for DAF-12 agonists: agonists of human LXR-beta | shares compounds with hgDAF12 agonist | HEK293 Gal4-LXR luciferase reporter, 24 h | activation, % at 6.8 µM | 3,300 tested, under 10 active | AID 743051;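 active = mean activation of the triplicate above a set limit carried over from the primary screen, none filed active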
* marks the source's active call; other numbers are inactive results; x = no result given. Rows were chosen to be rich in hits. Some 4.8% of all compounds tested hit in one or more screens of this group.

SMILES	DAX1 inh-1	SMARCA2 act	hgDAF12 agonist	ssDAF-12 act	hcDAF12 agonist	DAX1 inh-2	DAX1 conf	SF1 mutant ctr	hgDAF12 ag	LXRb DAF12 ctr	others
COc1ccc(C(=O)Nc2nc3ccccc3c(=O)[nH]2)cc1	2	3	19*	1.1*	6.9*	6.3*	14*	8.8*	17*	1	LXR ag=1;hcDAF12 ag=5
O=C(Nc1nc2c(s1)CCCC2)c1ccc2ncsc2c1	0	1	16*	1.0*	6.2*	8.0*	10*	3.2*	12*	1
O=C(Nc1ncccc1O)c1ccc(S(=O)(=O)Nc2ccccc2)cc1	11*	-1	85*	0	13*	85*	112*	58*	81*	1	LXR ag=0;hcDAF12 ag=8.0*
N#C/C(=C(/O)COc1ccccc1)c1nc2ccccc2s1	4	-2	-1	-1	1	0	x	x	x	x
Nc1c(-c2ccccc2)cnc2cc(-c3ccccc3)nn12	5.6*	5	22*	0.9*	2	6.0*	16*	7.7*	26*	1
CCN(C[C@H]1[C@@H](c2ccc(C3=CCCC3)cc2)[C@H](CO)N1c1nc(C)c(C)s1)S(=O)(=O)c1ccccc1[N+](=O)[O-]	x	1	0	-1	3	0	x	x	x	x
COc1ccc(-c2csc(-c3ccccc3)n2)c(OC)c1	4.6*	3	22*	2.4*	15*	8.9*	18*	8.5*	x	x	LXR ag=2;hcDAF12 ag=11*
CCCC/C=C1/[C@H](CC)N(C)C2=N[C@@H](c3ccccc3)CC(=O)N21	x	x	1	-2	0	x	x	x	x	x
CC(C)NC(=O)C1C(c2ccccc2)=Nc2ccccc2N1C(=O)c1cc(Cl)cc(Cl)c1 (configuration not stated)	x	-1	0	0	0	0	x	x	x	x
O[C@H](COc1cc(F)cc(F)c1)CN1CCC(C(O)(c2ccccc2)c2ccccc2)CC1	x	-4	-2	-1	-1	-1	x	x	x	x
CC(=O)Nc1ccc(C(=O)COC(=O)C2CC2C)c(F)c1 (configuration not stated)	2	1	18*	1.0*	3	11*	10*	4.6*	10	1
Cc1cccc(NC(=O)CSc2ncnc3nc[nH]c23)c1	0	-5	-2	-1	-2	0	x	x	x	x
Cc1cc(N2CCNC[C@@H]2C)ccc1N1CCN(Cc2ccccc2)[C@H](C)C1	x	5	0	-1	-1	0	x	x	x	x
NC(=O)c1c(NC(=O)c2cccs2)sc2c1CCCCCC2	1	2	9	-1	1	1	x	x	x	x
CCOC(=O)CC[C@H]1CC[C@]2(CCCN(Cc3ccccc3)C2)O1	x	1	1	0	0	0	x	x	x	x
O=C(CCc1c[nH]c2ccccc12)Nc1ccc(Oc2cccnc2)cc1	x	-1	0	-1	-1	0	x	x	x	x
O=C(Nc1cccnc1Cl)c1ccc2c(Cl)c3c(nc2c1)CCC3	2	5	17*	0	6	5.0*	16*	6.1*	20*	1
CC(C)CC(=O)Nc1ccc(-c2nc3ccccc3c(=O)[nH]2)cc1	2	3	16*	0	3	5.0*	17*	7.6*	21*	1
Cc1cc(C)n2nc(-c3ccc(F)cc3)cc2n1	3	7	18*	2.9*	9.5*	6.6*	13*	8.5*	18*	1	LXR ag=1;hcDAF12 ag=12*
O=C(/C=C\Nc1ccc(Br)cc1)c1cccnc1	1	3	18*	1	8.3*	5.9*	16*	9.3*	16*	1	LXR ag=1;hcDAF12 ag=6.5*
COc1ccc(-c2cc(-c3ccccc3)n[nH]2)c(O)c1	2	4	16*	0	4	5.5*	6.3*	5.5*	16*	1
COc1ccc(Cn2c(NC(=O)c3ccccc3)nc(Cc3ccccc3)c2Cc2ccccc2)cc1	x	-6	0	-1	1	-1	x	x	x	x
COc1ccc(NC(=O)OC[C@@H]2CSCCS(=O)(=O)N2)cc1	x	0	1	-1	3	0	x	x	x	x
Cc1ccc(NC(=O)CSc2nc3c([nH]c4ccccc43)c(=O)n2C)cc1	0	1	-3	0	3	0	x	x	x	x
CCn1c2ccccc2c2cc(NC(=O)c3cc4c(C)nn(-c5ccccc5)c4s3)ccc21	x	-5	1	-1	1	-1	x	x	x	x
Cc1[nH]nc2c1C(c1ccc(F)cc1)N(Cc1ccccc1)C2=O (configuration not stated)	x	2	1	-1	0	0	x	x	x	x
[O-][n+]1ccccc1/C=C/c1ccccc1	2	4	0	-1	1	0	x	x	x	x
COc1ccc(Cn2cc(CN3[C@H](CC(C)C)COc4cc(Br)ccc4S3(=O)=O)nn2)cc1	x	2	1	-1	1	1	x	x	x	x
CC(Cc1ccccc1)NC(=O)c1ccc([N+](=O)[O-])cc1 (configuration not stated)	3	7.8*	14*	1	5.7*	4.8*	14*	8.9*	14*	1
COCC(=O)Nc1nnc(-c2ccc(C(C)(C)C)cc2)s1	4	2	19*	0	10*	4.8*	14*	7.4*	x	x	LXR ag=1;hcDAF12 ag=6.2*

Screening data deposited in PubChem BioAssay by The Scripps Research Institute Molecular Screening Center.
